The record followed here is PubChem BioAssay (Tox21).

Assay [1] can be described thus: qHTS assay to identify aromatase inhibitors - cell viability counter screen (AID 743084).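 Also: cells stimulated with testosterone during compound exposure; nearly all actives have a fitted effect of over 55% in size.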 Also: potency is read from the fitted curve at half-maximal effect.
Assay [2] can be described thus: qHTS assay to identify small molecule that activate the aryl hydrocarbon receptor (AhR) signaling pathway - cell viability counter screen (AID 743086). Also: nearly all actives have a fitted effect of over 45% in size. Also: potency is read from the fitted curve at half-maximal effect. The essentials: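 Cytotoxicity counter screen: CellTiter-Fluor signal (30 min, 37 C) in 4000 HepG2 cells/well carrying the DRE-luciferase reporter, following 24 h compound exposure at 37 C.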
(In general: In qHTS, concentration-response curves come from the screen itself.)

The target of assay [3] is Peroxisome proliferator-activated receptor gamma (Homo sapiens) (UniProt P37231). As to the kind of experiment: qHTS assay to identify small molecule agonists of the peroxisome proliferator-activated receptor gamma (PPARg) signaling pathway (AID 743094; active = well fitted activation curve with a large enough effect in the signal ratio in the repeat runs, not every such curve was filed as active; the % refers to the signal ratio). The essentials:
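Reporter activation was scored by fluorescence of cleaved LiveBLAzer B/G substrate (1 h, room temperature) in PPARg-bla HEK293H cells previously treated 17 h at 37C with DMSO-dissolved compounds.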

Assay [4] in a line: qHTS assay to identify small molecule phospholipidosis (PLD) inducers (AID 1259344; active = well fitted curve in the direction sought with a large enough effect; an effect the other way counts as inactive or inconclusive). The essentials: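 Accumulated phospholipid, stained red by LipidTOX during 24 h compound treatment of HepG2 cells at 37 C, is quantified from images as pit number and intensity, normalised per cell using Hoechst-stained nuclei.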
Assay [5] deals with Nuclear receptor subfamily 1 group I member 2 (Rattus norvegicus) (UniProt Q9R1A7). The experiment in a line: Rat pregnane X receptor (rPXR) activation by small molecules, qHTS assay (AID 1346983). Also: nearly all actives have a fitted effect of over 20% in size. Also: potency is read from the fitted curve at half-maximal effect. As to conditions: rPXR luciferase reporter cells, One-Glo luminescence, 24 h; max activation: active compounds read high. The essentials:
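Luminescent readout (One-Glo luciferase, 30 min room temperature) followed 24 hr compound treatment at 37 C of rPXR cells plated 2,000 per well and preincubated 5hr; qHTS format with compounds delivered in DMSO.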

In assay [6] the target is Nuclear receptor subfamily 1 group I member 2 (Homo sapiens) (UniProt O75469). As to the kind of experiment: CYP3A4 induction through human pregnane X receptor (PXR) by small molecules, qHTS assay (AID 1346984). Also: nearly all actives have a fitted effect of over 40% in size. The essentials:
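Induction measured in HepG2-based DPX-2 cells co-expressing human PXR and a CYP3A4 promoter-driven luciferase. After a 24-hour compound exposure, cells received CYP3A4 luciferin substrate at 3uM final for 3 hours, and light output was then recorded.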

For assay [7] the target is unchanged. As to the kind of experiment: Human pregnane X receptor (PXR) activation by small molecules, qHTS assay (AID 1346985). Also: nearly all actives have a fitted effect of over 40% in size. Also: potency is read from the fitted curve at half-maximal effect. The essentials:
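DPX-2 cells (HepG2 co-transfected with a PXR response element and a CYP3A4-promoter luciferase construct) were seeded at 2,000 per well, rested 5 hr at 37C, then exposed to DMSO-dissolved compounds for 24 hr. Activation was read as luciferase luminescence.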

In assay [8] the target is Aryl hydrocarbon receptor (Homo sapiens) (UniProt P35869). The experiment in a line: qHTS assay to identify small molecule that activate the aryl hydrocarbon receptor (AhR) signaling pathway (AID 743085). Also: nearly all actives have a fitted effect of over 15% in size. Also: potency is read from the fitted curve at half-maximal effect.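 As to activation: HG2L7.5c1 human HepG2 liver cells with stably integrated DRE-driven firefly reporter; series mostly up to about 70 µM.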 The method in brief: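 Luminescence read-out: ONE-Glo reagent, 30 min at room temperature, in HG2L7.5c1 HepG2 reporter cells treated 24 h at 37C. Viability was measured beforehand by CellTiter-Fluor fluorescence after 30 min at 37C.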

Structures are written as SMILES. Records with an inconclusive call do not appear. Unmarked numbers belong to inactive results. Activity calls are given as the source filed them. Unless noted, calls follow the shape of the dose curve; as a rule, active = well fitted curve in the direction sought with a large enough effect in the repeat runs; inconclusive = weak or mixed curves; inactive = no such curve, though single readings can be large; an effect the other way counts as inactive or inconclusive.
% is scaled to controls: 0 for no effect and ±100 for the full control effect.

Sequence of Nuclear receptor subfamily 1 group I member 2 (Rattus norvegicus) (Q9R1A7 whole entry, looked up): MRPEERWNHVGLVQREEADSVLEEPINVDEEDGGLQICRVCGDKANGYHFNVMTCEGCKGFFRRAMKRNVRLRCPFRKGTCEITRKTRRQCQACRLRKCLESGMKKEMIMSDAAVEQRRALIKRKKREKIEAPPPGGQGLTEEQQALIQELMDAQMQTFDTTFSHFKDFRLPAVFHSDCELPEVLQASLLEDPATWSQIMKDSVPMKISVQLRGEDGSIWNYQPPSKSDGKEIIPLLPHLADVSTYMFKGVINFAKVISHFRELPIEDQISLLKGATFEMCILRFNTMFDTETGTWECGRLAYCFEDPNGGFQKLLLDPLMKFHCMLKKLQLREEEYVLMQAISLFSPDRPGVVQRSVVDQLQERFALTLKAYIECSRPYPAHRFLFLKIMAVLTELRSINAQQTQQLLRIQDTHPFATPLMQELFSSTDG
Sequence of Aryl hydrocarbon receptor (Homo sapiens) (P35869 whole entry, looked up): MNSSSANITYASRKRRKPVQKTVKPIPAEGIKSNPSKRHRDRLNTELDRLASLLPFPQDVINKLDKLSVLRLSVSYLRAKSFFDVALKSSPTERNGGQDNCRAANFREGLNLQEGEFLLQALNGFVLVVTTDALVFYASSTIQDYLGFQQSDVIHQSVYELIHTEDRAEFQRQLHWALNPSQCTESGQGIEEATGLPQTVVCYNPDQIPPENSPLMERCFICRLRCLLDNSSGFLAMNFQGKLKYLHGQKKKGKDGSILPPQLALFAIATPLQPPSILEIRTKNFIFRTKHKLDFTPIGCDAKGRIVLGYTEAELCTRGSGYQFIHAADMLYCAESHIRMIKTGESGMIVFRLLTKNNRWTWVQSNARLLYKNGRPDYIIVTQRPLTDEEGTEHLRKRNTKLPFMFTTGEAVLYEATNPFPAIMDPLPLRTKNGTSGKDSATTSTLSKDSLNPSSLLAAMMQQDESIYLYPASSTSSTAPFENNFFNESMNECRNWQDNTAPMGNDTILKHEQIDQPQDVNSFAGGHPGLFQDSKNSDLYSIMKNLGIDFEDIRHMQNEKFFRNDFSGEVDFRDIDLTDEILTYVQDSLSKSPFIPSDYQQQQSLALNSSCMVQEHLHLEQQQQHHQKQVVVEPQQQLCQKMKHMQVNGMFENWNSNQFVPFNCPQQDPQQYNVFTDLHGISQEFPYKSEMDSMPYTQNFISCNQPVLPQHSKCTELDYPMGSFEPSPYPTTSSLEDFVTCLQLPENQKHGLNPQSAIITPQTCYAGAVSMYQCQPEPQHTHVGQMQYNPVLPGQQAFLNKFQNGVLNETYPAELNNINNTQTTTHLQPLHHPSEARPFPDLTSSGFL
Sequence of Peroxisome proliferator-activated receptor gamma (Homo sapiens) (P37231 whole entry, looked up): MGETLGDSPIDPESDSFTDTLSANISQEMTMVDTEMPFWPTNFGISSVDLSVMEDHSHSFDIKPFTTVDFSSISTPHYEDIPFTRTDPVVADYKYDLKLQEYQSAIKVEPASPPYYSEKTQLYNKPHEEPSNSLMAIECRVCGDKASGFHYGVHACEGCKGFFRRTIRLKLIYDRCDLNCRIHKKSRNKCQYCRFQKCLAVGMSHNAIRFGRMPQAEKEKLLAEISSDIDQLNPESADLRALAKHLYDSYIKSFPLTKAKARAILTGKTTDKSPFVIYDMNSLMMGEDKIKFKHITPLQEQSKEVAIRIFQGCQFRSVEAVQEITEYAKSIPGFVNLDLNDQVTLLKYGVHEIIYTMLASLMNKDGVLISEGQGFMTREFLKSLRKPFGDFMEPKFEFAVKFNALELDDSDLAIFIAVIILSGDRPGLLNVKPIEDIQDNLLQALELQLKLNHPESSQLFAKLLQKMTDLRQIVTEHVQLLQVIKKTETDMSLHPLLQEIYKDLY

`C[C@@H]1C[C@H]2[C@@H]3CCC4=CC(=O)C=C[C@]4(C)[C@@]3(F)[C@@H](O)C[C@]2(C)[C@@]1(O)C(=O)COC(=O)c1cccc(S(=O)(=O)O)c1`: the Potency entry in assay [1], in assay [2], in assay [3], in assay [4], in assay [6] and in assay [7] was “inactive” each time. The Potency in assay [5] is 10 µM (active).

For `C[C@H]1[C@@H](OC(=O)CCC(=O)O)O[C@@H]2OC3(C)CC[C@H]4[C@H](C)CC[C@@H]1[C@@]24OO3`, the Potency entry in assay [8], in assay [4], in assay [6] and in assay [7] was “inactive” throughout. Besides, in assay [5], the max activation was -13.4%.

Turning to `O=C(OC[C@H]1O[C@](O)(COC(=O)c2cccnc2)[C@@H](OC(=O)c2cccnc2)[C@@H]1OC(=O)c1cccnc1)c1cccnc1`, the Potency result in assay [1], in assay [8], in assay [3], in assay [4], in assay [6] and in assay [7] was “inactive” in each case. For the same compound, the max activation in assay [5] was 1.1%.

As for `CN(C)C(=O)CCSC(SCCC(=O)O)c1cccc(/C=C/c2ccc3ccc(Cl)cc3n2)c1` (centres undefined), the Potency was 1.88 µM (active) in assay [8], 4.47 µM (active) in assay [5] and 8.91 µM (active) in assay [7]. The Potency entry in assay [4] and in assay [6] was “inactive” in each case.

For the compound `CCC(Cc1c(I)cc(I)c(O)c1I)C(=O)O` (centres undefined), the Potency result in assay [1], in assay [2], in assay [4], in assay [6] and in assay [7] was “inactive” each time. The max activation in assay [5] was -2.63%.

On to `Cc1c(Cl)cccc1Nc1ncccc1C(=O)O`, for which the Potency result in assay [1], in assay [2], in assay [3], in assay [4], in assay [6] and in assay [7] was “inactive” throughout. The max activation in assay [5] is 0.0958%.

As to `CCCCCc1ccc(C)cc1O`, the Potency entry in assay [1], in assay [2], in assay [3], in assay [4], in assay [6] and in assay [7] was “inactive” in each case. Also, the max activation in assay [5] was 4.82%.

Take `C=CCOc1ccc(CC(=O)O)cc1Cl`: the Potency entry in assay [1], in assay [2], in assay [4], in assay [6] and in assay [7] was “inactive” in each case. Further, the max activation in assay [5] is -5.29%.

Turning to `CC(C)(C)NCC(O)CSc1nc(-c2ccc(C(N)=O)s2)cs1` (centres undefined), the Potency entry in assay [1], in assay [2], in assay [3], in assay [4], in assay [6] and in assay [7] was “inactive” each time. Further, the max activation in assay [5] was -4.09%.

As to `O=[N+]([O-])O[C@@H]1CO[C@H]2[C@@H]1OC[C@@H]2O`, the Potency result in assay [1], in assay [2], in assay [3], in assay [4], in assay [6] and in assay [7] was “inactive” each time. For the same compound, the max activation in assay [5] was -3.54%.

As to `COc1ccc(C[C@H](C)NC[C@@H](O)c2ccc(O)c(NC=O)c2)cc1`, the Potency entry in assay [1], in assay [8], in assay [3], in assay [4], in assay [6] and in assay [7] was “inactive” each time. In addition, the max activation in assay [5] was -1.02%.

Turning to `CN1CCC(OC(=O)C(Oc2ccc(Cl)cc2)Oc2ccc(Cl)cc2)CC1`, the Potency entry in assay [1], in assay [8], in assay [3], in assay [4], in assay [6] and in assay [7] was “inactive” each time. Besides, the max activation in assay [5] is -4.17%.

On to `O=C(O)CN(CC(=O)O)CC1=CC2C(=CC1=O)Oc1cc(O)c(CN(CC(=O)O)CC(=O)O)cc1C21OC(=O)c2ccccc21` (centres undefined), for which the Potency entry in assay [8], in assay [4], in assay [6] and in assay [7] was “inactive” in each case. Further, the max activation in assay [5] is 0.33%.

With `C[Se]CCC(N)C(=O)O` (centres undefined), the Potency result in assay [1], in assay [2], in assay [3], in assay [4], in assay [6] and in assay [7] was “inactive” each time. For the same compound, the max activation in assay [5] was -0.898%.

Take `NCc1ccccc1CC(=O)N[C@@H]1C(=O)N2C(C(=O)O)=C(CSc3nnnn3CC(=O)O)CS[C@H]12`: the Potency entry in assay [1], in assay [2], in assay [3], in assay [4], in assay [6] and in assay [7] was “inactive” each time. Also, in assay [5], the max activation was -0.103%.

Turning to `NC(N)=NCC1COc2ccccc2O1` (centres undefined), the Potency result in assay [1], in assay [2], in assay [3], in assay [4], in assay [6] and in assay [7] was “inactive” throughout. In assay [5], the max activation is -4.35%.

As for `O=C(OCc1ccccc1)c1cccnc1`, the Potency entry in assay [1], in assay [2], in assay [3], in assay [4], in assay [6] and in assay [7] was “inactive” throughout. Further, the max activation in assay [5] is 6.76%.

Take `COc1ccc(-c2noc(CC(=O)O)c2-c2ccc(OC)cc2)cc1`: the Potency result in assay [1], in assay [2], in assay [4], in assay [6] and in assay [7] was “inactive” each time. Moreover, the max activation in assay [5] was -3.32%.

For `OC[C@H]1O[C@@H](O[C@H]2[C@H](O)[C@@H](O)[C@H](O)O[C@@H]2CO)[C@H](O)[C@@H](O)[C@@H]1O`, the Potency entry in assay [1], in assay [2], in assay [3], in assay [4], in assay [6] and in assay [7] was “inactive” in each case. Also, the max activation in assay [5] is -4.71%.

Regarding `O=C(CCCCCCCCCCCCC1CCCC1)Nc1ccc(S(=O)(=O)c2ccc(NC(=O)CCCCCCCCCCCCC3CCCC3)cc2)cc1`, the Potency entry in assay [1], in assay [2], in assay [3], in assay [4], in assay [6] and in assay [7] was “inactive” in each case. For the same compound, the max activation in assay [5] was -2.51%.

Take `COc1cc(-c2ccc(-[n+]3nc(-c4ccccc4)nn3-c3ccc([N+](=O)[O-])cc3)c(OC)c2)ccc1-[n+]1nc(-c2ccccc2)nn1-c1ccc([N+](=O)[O-])cc1`: the Potency was 29.8 µM (active) in assay [1] and 26.6 µM (active) in assay [2]. The Potency entry in assay [4], in assay [6] and in assay [7] was “inactive” in each case. For the same compound, in assay [5], the max activation is -16%.

With `O=C(O)c1cc(O)c2c(c1)[O][Bi][O]2`, the Potency entry in assay [1], in assay [2], in assay [4], in assay [6] and in assay [7] was “inactive” in each case. The max activation in assay [5] is -0.194%.

Consider `C/C1=C2N=C(/C=C3N=C(/C(C)=C4\[N-][C@@](C)([C@@H]5N=C1[C@](C)(CCC(=O)NCC(C)OP(=O)(O)O[C@H]1[C@@H](O)[C@@H](n6cnc7cc(C)c(C)cc76)O[C@@H]1CO)[C@H]5CC(N)=O)[C@@](C)(CC(N)=O)[C@@H]4CCC(N)=O)[C@@](C)(CC(N)=O)[C@@H]\3CCC(N)=O)C(C)(C)[C@@H]/2CCC(N)=O.CC(=O)O.[Co]` (some centres undefined), for which, in assay [1], the Potency is 23.7 µM (active). Also, the Potency result in assay [3], in assay [4], in assay [6] and in assay [7] was “inactive” in each case. In addition, in assay [5], the max activation was -15.5%.
